This note sets out measurements from PMC4336329 (PLoS ONE, 2015).

Among all 310,000 compounds or so, about 2,200 (0.71%) showed an effect of 50% or more. Effects have a minus sign here. This is one part of a sample in which strong results are shown more often than they occur.

human ether-à-go-go-related gene (hERG) potassium channel, sequence (Q12809 whole entry, looked up): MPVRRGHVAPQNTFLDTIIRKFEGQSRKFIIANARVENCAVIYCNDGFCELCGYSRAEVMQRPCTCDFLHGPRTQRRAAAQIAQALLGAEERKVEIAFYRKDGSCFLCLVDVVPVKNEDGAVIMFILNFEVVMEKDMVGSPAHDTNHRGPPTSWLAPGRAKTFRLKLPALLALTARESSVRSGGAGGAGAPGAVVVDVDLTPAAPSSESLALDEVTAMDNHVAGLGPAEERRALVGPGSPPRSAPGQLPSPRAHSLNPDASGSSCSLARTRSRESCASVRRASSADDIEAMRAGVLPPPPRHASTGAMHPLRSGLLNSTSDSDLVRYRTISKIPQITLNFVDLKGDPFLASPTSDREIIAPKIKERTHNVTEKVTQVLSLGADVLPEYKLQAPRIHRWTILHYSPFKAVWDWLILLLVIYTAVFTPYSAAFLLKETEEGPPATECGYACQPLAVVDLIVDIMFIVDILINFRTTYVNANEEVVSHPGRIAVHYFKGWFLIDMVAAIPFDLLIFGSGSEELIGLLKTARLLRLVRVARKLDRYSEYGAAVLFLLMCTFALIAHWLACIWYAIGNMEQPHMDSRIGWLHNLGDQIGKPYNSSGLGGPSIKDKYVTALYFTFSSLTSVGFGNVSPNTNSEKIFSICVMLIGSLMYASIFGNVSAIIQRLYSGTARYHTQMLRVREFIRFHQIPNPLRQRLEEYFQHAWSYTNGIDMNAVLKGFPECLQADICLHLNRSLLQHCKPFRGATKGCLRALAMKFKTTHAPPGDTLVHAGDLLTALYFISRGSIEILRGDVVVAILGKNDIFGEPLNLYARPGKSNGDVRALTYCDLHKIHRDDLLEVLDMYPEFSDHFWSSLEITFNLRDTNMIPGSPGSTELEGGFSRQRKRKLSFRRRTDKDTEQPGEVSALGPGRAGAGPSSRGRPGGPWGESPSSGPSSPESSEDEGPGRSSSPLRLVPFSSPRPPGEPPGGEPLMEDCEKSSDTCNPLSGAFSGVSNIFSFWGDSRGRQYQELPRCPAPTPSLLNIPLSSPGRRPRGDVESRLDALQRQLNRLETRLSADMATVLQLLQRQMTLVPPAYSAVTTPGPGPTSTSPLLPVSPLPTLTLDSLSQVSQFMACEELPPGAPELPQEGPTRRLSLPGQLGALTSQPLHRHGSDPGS

This test addresses human ether-à-go-go-related gene (hERG) potassium channel (human, UniProt Q12809). Nature of the test: primary screen, population patch clamp on CHO cells stably expressing hERG; higher = less effect of the substance.
In the case of `Cc1[nH]n(-c2ccc([N+](=O)[O-])cc2)c(=O)c1C=NCCN1CCN(C(=O)c2ccccc2)CC1`, the “hERG current change (%, negative = inhibition) at 1uM” value is -77%. As for `CCCCN(C)C(=O)C1CCN(Cc2ccccn2)CC1.O=C(O)C(=O)O`, the “hERG current change (%, negative = inhibition) at 1uM” value was 6.35%. In the case of `CCOC(=S)SCC(=O)Nc1nc(-c2ccccc2)cs1` it was 29.9%; in that of `O=C(Nc1ccc(-c2nc3ccccc3o2)cc1)c1cc(-n2cnnc2)ccc1Cl`, 6.74%. In the case of `COc1cccc(CN2CCN(C(=O)COc3ccc4ccccc4c3)CC2)c1` it was 10.5%; in that of `O=C(O)c1ccc2c(c1)OCCOCCOCCOCCOCCO2`, -12.4%; in that of `CCOc1ccc(NC(=O)CN2CCN(CC(=O)Nc3cccc(F)c3)CC2)cc1`, -97.2%. As for `COc1ccc(C(=O)C2CCCN(Cc3cn(C)nc3-c3ccccc3)C2)cc1F` (centres unmarked), the “hERG current change (%, negative = inhibition) at 1uM” value is reported as -19.1%. The result for `COc1ccc(CNC(=O)CCCn2nc(C)c3c(C)n(-c4ccc(C)cc4)nc3c2=O)cc1` reads 6.87%.

For the molecule `O=C(CN1CCN(C/C=C/c2ccccc2)CC1)NCc1ccc(Cl)cc1`, the “hERG current change (%, negative = inhibition) at 1uM” value is recorded as -72.5%. For the molecule `Cc1ccc(S(=O)(=O)N2c3ccccc3-c3c(ssc3=S)C2(C)C)cc1`, the “hERG current change (%, negative = inhibition) at 1uM” value amounted to -1.68%. Regarding `Cc1onc(-c2c(Cl)cccc2Cl)c1C(=O)O/N=C(\C#N)c1ccccc1`, the “hERG current change (%, negative = inhibition) at 1uM” value was 7.14%. On to `C=CCn1c(SCC(=O)N2CCCC2)nc2c([nH]c3ccccc32)c1=O`, for which the “hERG current change (%, negative = inhibition) at 1uM” value is 5.21%. The result for `CC(=O)N1CCN(Cc2nc3cc([N+](=O)[O-])ccc3n2C)CC1` reads 14%; that for `CCc1ccc(CN(C)CCc2ccccn2)cc1`, -34.7%; that for `Cc1ccc(Cl)cc1NC(=O)N[C@@H](C)C(=O)O`, 9.9%. Turning to `Cc1ccnc(SCc2cc(=O)c(OC(=O)c3ccccc3)co2)n1`, the “hERG current change (%, negative = inhibition) at 1uM” value is on record as 15%. In the case of `Cc1ccccc1CC1(CO)CCCN(C(=O)c2cc(Cl)ccc2F)C1` (centres unmarked) it was 14.5%; in that of `O=C(O)C1CC(=O)N(Cc2ccc3c(c2)OCO3)C1` (centres unmarked), 6.73%. Regarding `COc1ccc(CCNC(=O)c2cc3c(=O)n4cccc(C)c4nc3n(Cc3ccco3)c2=N)cc1OC`, the “hERG current change (%, negative = inhibition) at 1uM” value is -21.8%.

Take `COc1ccc(C)cc1S(=O)(=O)N(C)CC(=O)N1CCC(C(N)=O)CC1`: the “hERG current change (%, negative = inhibition) at 1uM” value was found to be 9.99%. The result for `O=C(CN1CCN(Cc2ccccc2Cl)CC1)N=Nc1c(O)[nH]c2ccccc12` reads -5.17%; that for `O=C(NCCCN1CCN(c2ccccc2F)CC1)Nc1ccccc1[N+](=O)[O-]`, -51.1%. The result for `O=C(NCCNC(=O)c1ccc(-c2ccc(Cl)c(Cl)c2)o1)c1cnccn1` reads -54.4%; that for `Cc1cc(C)nc(N2CCC(C(=O)NCc3ccco3)CC2)n1`, 1.22%. As to `COc1ccc(CCNC(=O)c2cc(C)oc2C)cc1`, the “hERG current change (%, negative = inhibition) at 1uM” value is on record as 10.3%. The result for `COc1ccccc1N1CCN(Cc2ccc(SC)cc2)CC1.O=C(O)C(=O)O` reads -53.8%; that for `CN1CCN(C(=S)SCC(=O)Nc2ccc(Cl)cc2C(=O)c2ccccc2)CC1`, -5.6%; that for `COc1ccc(C(=O)C2CCCN(C(=O)CCc3ccccn3)C2)c(C)c1` (centres unmarked), 9.98%. For `Cc1sc2ncnc(NCCN3CCOCC3)c2c1C.O=C(O)C(=O)O`, the “hERG current change (%, negative = inhibition) at 1uM” value is given as 9.44%. In the case of `CCC1CCCCN1CCCCOc1cccc(Cl)c1.O=C(O)C(=O)O` (centres unmarked) it was -55.6%; in that of `Cc1ccc(CNC(=O)c2cnccn2)cc1`, 11.4%. The result for `CC(C)(C)NCCOc1ccc2ccccc2c1` reads 14.6%; that for `O=C(N/C(=C/c1cccc([N+](=O)[O-])c1)C(=O)N1CCOCC1)c1ccc(Br)cc1`, -19.6%. The result for `COC(=O)c1ccc(CSc2nnc(Nc3cccc(OC)c3)s2)o1` reads 10.7%; that for `CCN1CCN(c2nc3c(c(=O)[nH]c(=O)n3C)n2Cc2ccccc2)CC1`, 1.8%; that for `O=C(c1ccco1)N1CCN(C(=O)C2CC(c3ccc(Cl)cc3)=NO2)CC1` (centres unmarked), -66.5%.

Consider `Cc1ccc(CN2CCN(Cc3nc4ccccc4nc3C)CC2CCO)cc1` (centres unmarked), for which the “hERG current change (%, negative = inhibition) at 1uM” value is reported as -65.3%.

As to `CCC(NS(=O)(=O)c1ccc(C)cc1)C(=O)Nc1ccc(NC(C)=O)cc1` (centres unmarked), the “hERG current change (%, negative = inhibition) at 1uM” value is -1.54%.

`CCOC(=O)C1(Cc2cccc(F)c2)CCN(CC2CC2)CC1`: the “hERG current change (%, negative = inhibition) at 1uM” value was -2.54%. The result for `CCOc1ccc(NC(=O)CN2CCN(c3ccc(F)cc3)CC2)cc1` reads 11.4%; that for `O=C(Cn1nnc(-c2ccc(Cl)cc2)n1)NC1CCS(=O)(=O)C1` (centres unmarked), 0.0052%; that for `CCN(c1ccccc1)S(=O)(=O)c1ccc(F)cc1`, 8.48%. The result for `CC1CC(C)CN(CCCNC(=O)C2CCN(c3ncnc4c3sc3cccc(F)c34)CC2)C1` (centres unmarked) reads -14.9%. In the case of `C=CCn1c(SCC(=O)N2CCc3ccccc3C2)nc2sc(CC)cc2c1=O` it was 10.8%. Consider `OCCC1CN(Cc2cccc3nccnc23)CCN1Cc1ccc(F)c(F)c1` (centres unmarked), for which the “hERG current change (%, negative = inhibition) at 1uM” value was -11.8%. In the case of `O=C(/C=C/c1ccc(Cl)cc1)N1CCN(c2ccccc2[N+](=O)[O-])CC1`, the “hERG current change (%, negative = inhibition) at 1uM” value was -33.6%. As for `CCOC(=O)C1CCN(C(=O)CCc2c(C)nc3cc(-c4ccccc4)nn3c2C)CC1`, the “hERG current change (%, negative = inhibition) at 1uM” value is on record as -62%. The result for `COc1ccc(N2CCN(CCCNC(=O)c3cc4sccc4n3C)CC2)cc1` reads -77.7%; that for `COC(=O)c1ccc(CN2CCCC(C(=O)c3cc(F)ccc3OC)C2)cc1` (centres unmarked), -8.3%; that for `COc1ccccc1OCC(=O)Nc1ccccc1C(=O)N1CCCC1`, 5.81%. In the case of `NS(=O)(=O)c1ccc(CNC(=O)c2cc(-c3cccnc3)nc3ccccc23)cc1` it was 14.6%.

In the case of `O=C(/C=C/c1ccc(Cl)cc1)N1CCN(c2ccc([N+](=O)[O-])c(N3CCOCC3)c2)CC1`, the “hERG current change (%, negative = inhibition) at 1uM” value was determined as -11.1%. In the case of `O=c1c2cc(NC(=S)NCCCN3CCC(Cc4ccccc4)CC3)ccc2nc2n1CCCCC2` it was -57.1%; in that of `CC(=O)N1CCc2cc(S(=O)(=O)CCC(=O)Nc3cc(C)cc(C)c3)ccc21`, 8.33%; in that of `COC(=O)C(C)Sc1nc2c(c(=O)[nH]c(=O)n2C)n1CCCc1ccccc1` (centres unmarked), -70.1%. Turning to `COc1ccc(Cc2nc3c4c(ncn3n2)Oc2ccc3ccccc3c2C4c2ccc(OC)c(OC)c2)cc1` (centres unmarked), the “hERG current change (%, negative = inhibition) at 1uM” value was 5.71%. On to `Cc1ccc(S(=O)(=O)NCC2CCC(C(=O)N3CCN(C)CC3)CC2)cc1` (centres unmarked), for which the “hERG current change (%, negative = inhibition) at 1uM” value came out at 22.1%. The result for `COc1ccc(F)cc1S(=O)(=O)NCC(c1ccc2c(c1)OCO2)N1CCN(C)CC1` (centres unmarked) reads -12.6%; that for `CCOc1ccccc1C(=O)NC(C)c1ccc(-n2ccnc2)cc1` (centres unmarked), -34.8%; that for `CCCCN(C)C(=O)C1CCN(Cc2cccc(OCc3ccccc3)c2)CC1.O=C(O)C(=O)O`, -35.6%. In the case of `O=C(c1ccc2c(c1)N(Cc1ccccc1)C(=O)CS2)N1CCOCC1` it was 1.45%.

For `O=C(CN1CCN(Cc2ccc3c(c2)OCO3)CC1)Nc1ccc2c(c1)OCO2`, the “hERG current change (%, negative = inhibition) at 1uM” value is on record as -64.3%. As for `Cc1noc(C)c1CSCC(=O)N1CCN(c2ccc(F)cc2)CC1`, the “hERG current change (%, negative = inhibition) at 1uM” value stood at -17.9%. The result for `COc1cccc(C(=O)NC2CCCN(C3Cc4ccccc4C3)C2)c1OC` (centres unmarked) reads 0.941%; that for `CC(C)(C)C(=O)Nc1c(Cl)cccc1OC(F)(F)F`, 12.4%; that for `CCOc1ccccc1CN1C(=O)NC(C)(c2ccccc2)C1=O` (centres unmarked), -0.418%.

`Cc1ccc(NC(=O)C(C)Sc2nnc(-c3cccnc3)o2)cc1` (centres unmarked): the “hERG current change (%, negative = inhibition) at 1uM” value came to 14%. As for `CN1/C(=C\C=Nc2ccccc2)C(C)(C)c2ccccc21`, the “hERG current change (%, negative = inhibition) at 1uM” value is given as -65%. Turning to `O=S(=O)(Nc1cc(F)ccc1F)c1cccc2nonc12`, the “hERG current change (%, negative = inhibition) at 1uM” value is -61%.

As for `CN(C)CCCN(C(=O)c1ccco1)c1nc2c(F)cc(F)cc2s1.Cl`, the “hERG current change (%, negative = inhibition) at 1uM” value is listed as -60.2%. In the case of `O=C(c1cccs1)N(CC1CCCO1)c1nc(-c2ccccc2)cs1` (centres unmarked) it was 11.8%. In the case of `Cc1cccc(OCC(=O)Nc2ccc(S(=O)(=O)Nc3ccccn3)cc2)c1` it was 17.3%. The result for `O=C(CSc1nnnn1-c1ccc2c(c1)OCCO2)OC1CCCCC1` reads 6.23%; that for `COc1ccc(/C=N/NC(=O)c2ccccc2)cc1CN1CCN(c2ccc(F)cc2)CC1`, -62.1%; that for `CCN(CC)S(=O)(=O)c1cc(C)ccc1NC(=S)Nc1cccnc1`, 3.41%. As to `CCn1cc(CCCC(=O)NCc2ccc(OC)cc2)c2ccccc21`, the “hERG current change (%, negative = inhibition) at 1uM” value came out at 15.1%.

With `COC(=O)C1=C(N)Oc2cc(C)[nH]c(=O)c2C1c1ccccc1OC` (centres unmarked), the “hERG current change (%, negative = inhibition) at 1uM” value was 9.49%. The result for `CCCc1cc(C(=O)Nc2cc(Br)ccc2O)no1` reads 18.4%.

Consider `Cn1c(=O)[nH]c(=O)c2c1nc(N1CCN(Cc3ccccc3)CC1)n2CCCc1ccccc1`, for which the “hERG current change (%, negative = inhibition) at 1uM” value was -22%. The result for `COC(=O)c1ccc(NC(=O)CN2CCN(S(=O)(=O)c3cc(Cl)ccc3OC)CC2)cc1` reads 10.2%. Take `CCCCNC(=O)Cn1cnc2sc(C(=O)OCC)c(C)c2c1=O`: the “hERG current change (%, negative = inhibition) at 1uM” value was determined as 8.3%. For the molecule `Cc1ccc(NC(=O)NC2CC(=O)N(c3ccc4c(c3)OCCO4)C2)cc1` (centres unmarked), the “hERG current change (%, negative = inhibition) at 1uM” value is reported as 11.3%.
